# Records with an inconclusive call do not appear. Active and inactive are the calls of the source. Calls follow the shape of the dose curve; as a rule, active = well fitted activation curve with a large enough effect in the repeat runs; inconclusive = weak or mixed curves; inactive = flat fitted curve, though single readings scatter.
# Test: A CellTox Green Cytotoxicity Assay to monitor cytotoxicity in HepG2 cells - 40 hour (AID 1224879); also: nearly all actives have a fitted effect of over 40% in size
# Conditions: CellTox Green fluorescence; series mostly up to 76.8 µM; cytotoxicity increase: at the top concentration
# How it was run: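 Cytotoxicity was tracked as dead-cell DNA fluorescence in HepG2 cells treated with test compounds at 37 C; each time-point value comes from one kinetic series spanning 0, 8, 16, 24, 32 and 40 h.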
# % is scaled to controls: 0 for no effect and ±100 for the full control effect; potency is read from the fitted curve at half-maximal effect.
SMILES,Potency,cytotoxicity increase
O=C(Nc1ccccc1)c1cc(Cl)ccc1O,49 µM (active),
Cc1ccc(N=Nc2c(O)ccc3ccccc23)c(C)c1,,0.612% [at 35.3 µM] (inactive)
C/C=C/C(=O)OCC(C)C,,1.68% (inactive)
CN1CCN(CCCN2c3ccccc3Sc3ccc(C(F)(F)F)cc32)CC1,23.9 µM (active),
CC(C)(C)c1cc(CCC(=O)OCCSCCOC(=O)CCc2cc(C(C)(C)C)c(O)c(C(C)(C)C)c2)cc(C(C)(C)C)c1O,,0.785% [at 35.3 µM] (inactive)
C=Cc1ccncc1,,0.645% (inactive)
CCCCCN=C(N)N/N=C/c1c[nH]c2ccc(OC)cc12,5.35 µM (active),
CCN(CC)c1ccc(N=Nc2ccccc2)cc1,,-11.4% (inactive)
Brc1cc(Br)cc(Br)c1,,9.4% (inactive)
N#Cc1ccc(C/C(=N/NC(=O)Nc2ccc(OC(F)(F)F)cc2)c2cccc(C(F)(F)F)c2)cc1,,2.67% (inactive)
CSc1nnc(C(C)(C)C)c(=O)[nH]1,,2.57% (inactive)
CCOC(=O)OC(=O)OCC,,6.27% (inactive)
CCCCCCCCCC[N+](C)(CCCCCCCCCC)CCC[Si](OC)(OC)OC,19.5 µM (active),
c1ccc2c(c1)-c1ccc3ccc4cccc5cc-2c1c3c45,9.52 µM (active),
CCN(CC)c1ccc(C=O)c(O)c1,,4.84% (inactive)
COc1cc(/C=C/C(=O)CC(=O)/C=C/c2ccc(O)c(OC)c2)ccc1O,19.6 µM (active),
CC(C=O)c1ccccc1 (stereo not given),,-2.28% (inactive)
C=CC(=O)O[C@H]1C[C@@H]2CC[C@@]1(C)C2(C)C,,2.55% (inactive)
CCC1(C)C(=O)N(Cl)C(=O)N1Cl (stereo not given),,2.41% (inactive)
CN[C@H]1CC[C@@H](c2ccc(Cl)c(Cl)c2)c2ccc(S(N)(=O)=O)cc21,13.8 µM (active),

# — PubChem BioAssay (Tox21)
